Experimental data from PubChem BioAssay (NCI).
This is part of a sample that, as a whole, favours compounds with a hit. Of some 79,000 tested, about 15% had one in any assay. Calls of active or inactive are those of the source. Rule as the data show it: active = growth inhibition above about 70%; inactive = the rest.

Assays:
[1] = NCI Yeast Anticancer Drug Screen. Data for the mec2-1 strain (AID 157); conditions: S. cerevisiae mec2-1 strain, stronger effect = higher value
How it was run: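 Test agents were screened against the mec2-1 yeast strain, with defined DNA repair or cell cycle alteration. Growth was scored as inhibition against vehicle-only controls.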

[2] = NCI Yeast Anticancer Drug Screen. Data for the rad14 strain (AID 159);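 also: 0% = growth of vehicle-treated control cultures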; conditions: S. cerevisiae rad14 strain growth inhibition, stronger effect = higher value
How it was run: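 DNA repair-defective yeast, compound-exposed; % growth inhibition derived by comparison with vehicle-treated controls.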

[3] = NCI Yeast Anticancer Drug Screen. Data for the sgs1 mgt1 strain (AID 161);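 also: 0% = growth of cultures given vehicle only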; conditions: S. cerevisiae sgs1 mgt1 strain, stronger effect = higher value
How it was run: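 Genetically altered yeast, compound exposure, growth inhibition relative to vehicle.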

[4] = NCI Yeast Anticancer Drug Screen. Data for the CLN2oe strain (AID 163);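 also: 0% = growth of vehicle-only control cultures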; conditions: S. cerevisiae CLN2oe strain, stronger effect = higher value
How it was run: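 Here, growth inhibition in a cell-cycle-altered yeast strain after compound exposure was quantified against vehicle control growth.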

[5] = NCI Yeast Anticancer Drug Screen. Data for the cln2 rad14 strain (AID 165);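 also: 0% = growth equal to vehicle treated cultures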; conditions: S. cerevisiae cln2 rad14 strain, stronger effect = higher value
How it was run: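 Growth of compound-exposed yeast (cln2 rad14 genotype) measured and expressed as inhibition relative to vehicle.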

[6] = NCI Yeast Anticancer Drug Screen. Data for the bub3 strain (AID 167); conditions: S. cerevisiae bub3 mutant strain, stronger effect = higher value
How it was run: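 In this screen, a yeast mutant lacking normal mitotic checkpoint function is challenged with compound. Relative growth versus vehicle gives the inhibition value.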

[7] = NCI Yeast Anticancer Drug Screen. Data for the wt2 strain (AID 169);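 also: 0% = growth of vehicle-treated yeast cultures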; conditions: S. cerevisiae wt2 strain growth inhibition, stronger effect = higher value
How it was run: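 Genetically defined yeast strains from a DNA-repair/cell-cycle panel were used. Compound-exposed yeast growth was measured, and the inhibition was calculated relative to vehicle treatment.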

[8] = NCI Yeast Anticancer Drug Screen. Data for the mlh1 strain (AID 171);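 also: 0% = growth of vehicle-treated control cultures of the same strain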; conditions: S. cerevisiae mlh1 strain growth inhibition, stronger effect = higher value
How it was run: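 Here the genetically defined yeast mutant is grown with each compound, and the extent to which its growth falls below that of vehicle-exposed cells is reported.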

[9] = NCI Yeast Anticancer Drug Screen. Data for the sgs1 strain (AID 173);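 also: 0% = growth of vehicle-only control cultures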; conditions: S. cerevisiae sgs1 mutant, stronger effect = higher value
How it was run: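 Relative growth inhibition, referenced to vehicle, was determined in a yeast strain with a defined alteration affecting DNA damage repair or cell cycle control after compound exposure.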

[10] = NCI Yeast Anticancer Drug Screen. Data for the mlh1 rad18 strain (AID 175); conditions: S. cerevisiae mlh1 rad18 strain growth inhibition, stronger effect = higher value
How it was run: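 In this whole-cell yeast screen, a strain with altered DNA damage repair is challenged with compound, and its growth is measured against matched vehicle-treated controls.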

[11] = NCI Yeast Anticancer Drug Screen. Data for the rad18 strain (AID 177); conditions: S. cerevisiae rad18 mutant growth inhibition, stronger effect = higher value
How it was run: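 Screen uses a yeast strain with a defined lesion in DNA damage repair; compound effect is read as loss of growth compared to untreated vehicle cultures.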

[12] = NCI Yeast Anticancer Drug Screen. Data for the rad52 strain (AID 147);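 also: 0% = growth of vehicle-treated control cultures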; conditions: S. cerevisiae rad52 mutant growth inhibition, stronger effect = higher value
How it was run: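 Measured: yeast growth inhibition. System: strain with a defined DNA damage repair alteration. Reference: vehicle-treated control cultures.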

[13] = NCI Yeast Anticancer Drug Screen. Data for the wt1 strain (AID 149);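 also: 0% = growth of vehicle-treated wt1 cultures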; conditions: S. cerevisiae wt1 strain (SPY 50644) growth inhibition, stronger effect = higher value
How it was run: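 wt1 strain grown with compound or vehicle; inhibition taken from the growth difference.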

[14] = NCI Yeast Anticancer Drug Screen. Data for the rad50EPP+ strain (AID 151);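 also: 0% = growth of vehicle-treated control cultures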; conditions: S. cerevisiae rad50 mutant strain, stronger effect = higher value
How it was run: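 One strain with a rad50 alteration (rad50EPP+) was compound-treated, its growth then compared to that of vehicle controls.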

[15] = NCI Yeast Anticancer Drug Screen. Data for the rad50 strain (AID 155);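 also: 0% = growth of vehicle-only cultures of the same strain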; conditions: S. cerevisiae rad50 strain growth inhibition, stronger effect = higher value
How it was run: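 DNA repair mutant yeast, compound exposure, growth read-out; inhibition is taken relative to vehicle.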

[16] = at 5.0 µM (retest, dose inferred, filed as 0.5)
[17] = at 50.0 µM (retest, dose inferred, filed as 5.0)

Measured: growth inhibition

Nc1ccc(CCl)cc1Cc1c(O)ccc2ccccc12
active: [3]; at 50.0 µM 70.3%
inactive: [1]; at 100.0 µM 33% | [2]; at 1.2 µM 1% | [2]; at 3.7 µM 3% | [2]; at 11.0 µM 8% | [2]; at 33.0 µM 16% | [2]; at 100.0 µM 29% | [3]; [16] 2% | [3]; [17] 64% | [4]; at 1.2 µM -3% | [4]; at 3.7 µM -7% | [4]; at 11.0 µM 3% | [4]; at 33.0 µM -1% | [4]; at 100.0 µM 34% | [5]; [16] 6% | [5]; [17] 61% | [5]; at 50.0 µM 29.3% | [6]; at 1.2 µM -4% | [6]; at 3.7 µM -2% | [6]; [16] 3% | [6]; at 11.0 µM 0% | [6]; at 33.0 µM 1% | [6]; [17] 43% | [6]; at 50.0 µM 55% | [6]; at 100.0 µM 27% | [7]; at 1.2 µM 1% | [7]; at 3.7 µM 6% | [7]; at 11.0 µM 16% | [7]; at 33.0 µM 23% | [7]; at 100.0 µM 32% | [8]; at 1.2 µM 1% | [8]; at 3.7 µM 2% | [8]; at 11.0 µM 5% | [8]; at 33.0 µM 8% | [8]; at 100.0 µM 31% | [9]; at 1.2 µM 1% | [9]; at 3.7 µM 1% | [9]; at 11.0 µM 10% | [9]; at 33.0 µM 21% | [9]; at 100.0 µM 38% | [10]; [16] 0% | [10]; [17] 61% | [10]; at 50.0 µM 66.7% | [11]; at 1.2 µM 1% | [11]; at 3.7 µM 1% | [11]; at 11.0 µM 7% | [11]; at 33.0 µM 16% | [11]; at 100.0 µM 33%

Cc1ccc(S(=O)(=O)N(C)c2ccc(Cl)cc2C2=NCCc3ccccc32)cc1
inactive: [12]; at 1.2 µM 2% | [12]; at 3.7 µM -8% | [12]; at 11.0 µM -6% | [12]; at 33.0 µM 3% | [13]; at 1.2 µM -2% | [13]; at 3.7 µM -19% | [13]; at 11.0 µM -12% | [13]; at 33.0 µM -6% | [14]; at 1.2 µM -8% | [14]; at 3.7 µM -9% | [14]; at 11.0 µM -14% | [14]; at 33.0 µM -9% | [14]; at 100.0 µM -8% | [15]; at 1.2 µM 0% | [15]; at 3.7 µM 5% | [15]; [16] 47% | [15]; at 11.0 µM 11% | [15]; at 33.0 µM 3% | [15]; [17] 56% | [1]; at 1.2 µM -7% | [1]; at 3.7 µM -26% | [1]; [16] 39% | [1]; at 11.0 µM -18% | [1]; at 33.0 µM -3% | [1]; [17] 61% | [2]; at 1.2 µM -23% | [2]; at 3.7 µM -40% | [2]; at 11.0 µM -28% | [2]; at 33.0 µM -15% | [3]; [16] 7% | [4]; at 1.2 µM 15% | [4]; at 3.7 µM 2% | [4]; at 11.0 µM 18% | [4]; at 33.0 µM 9% | [5]; [16] 51% | [6]; at 1.2 µM -16% | [6]; at 3.7 µM -9% | [6]; [16] 52% | [6]; at 11.0 µM 1% | [6]; at 33.0 µM 7% | [7]; at 1.2 µM -25% | [7]; at 3.7 µM -40% | [7]; at 11.0 µM -19% | [7]; at 33.0 µM 6% | [8]; at 1.2 µM -21% | [8]; at 3.7 µM -21% | [8]; at 11.0 µM -17% | [8]; at 33.0 µM 14% | [9]; at 1.2 µM -15% | [9]; at 3.7 µM -20% | [9]; at 11.0 µM -11% | [9]; at 33.0 µM 6% | [10]; [16] 45% | [10]; [17] 55% | [11]; at 1.2 µM -13% | [11]; at 3.7 µM -12% | [11]; at 11.0 µM -18% | [11]; at 33.0 µM -11%
active: [12]; at 100.0 µM 95% | [13]; at 100.0 µM 95% | [15]; at 50.0 µM 89% | [15]; at 100.0 µM 94% | [1]; at 50.0 µM 91.7% | [1]; at 100.0 µM 95% | [2]; at 100.0 µM 94% | [3]; [17] 94% | [3]; at 50.0 µM 93.1% | [4]; at 100.0 µM 96% | [5]; [17] 98% | [5]; at 50.0 µM 90% | [6]; [17] 95% | [6]; at 50.0 µM 91.6% | [6]; at 100.0 µM 95% | [7]; at 100.0 µM 94% | [8]; at 100.0 µM 96% | [9]; at 100.0 µM 93% | [10]; at 50.0 µM 90.4% | [11]; at 100.0 µM 94%
